Source: PubChem
Gal4-VP16 FLuc: counter-screen for ROR gamma inhibitors: Gal4-VP16 reporter. Drosophila S2 Gal4-VP16 UAS-luciferase, luminescence, 20 h. Potency, µM (series often up to 53.6 µM), hits mostly inhibitors. hit rate 3.5% among 310,000. AID 2546;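 further: Gal4-VP16 expression switched on by copper sulfate through the metallothionein promoter; nearly all actives have a fitted effect of over 50% in size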
Chronic BCR inh: chronic active BCR signaling inhibition. Potency, µM (highest dose often 46.1 µM), actives largely listed as inhibitors. ABC-DLBCL IkBa-CBG/CBR reporter, luminescence ratio, 4 h. hit rate 0.05% among 340,000; active means well fitted inhibition curve with a large enough effect in the signal ratio, with a control signal flat, not every such curve was filed as active; inconclusive means small, poorly fitted or top-dose-only effect, or effect the other way, or a change in a side signal; the % refers to the signal ratio
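Doxycycline induced both beetle luciferases in TMD8 lymphoma cells; IKK-driven degradation limits the IkappaBalpha-fused green signal, while red luminescence normalises for cell number and nonspecific effects. Compounds tested up to 46 uM, 4 hrs.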
MCF10A rerep: inducers of DNA re-replication in MCF 10A breast cells; hit rate 2.9% among 350,000; MCF 10A DNA re-replication, Hoechst nuclear intensity, 48 h; Potency, µM (highest dose often 46.1 µM), hits mostly activators; further: nearly all actives have a fitted effect of over 50% in size
Giardia kill: kills Giardia lamblia; Giardia lamblia trophozoite viability; AID 540267; activity change, % at 7.66 µM, hits read low; hit rate 0.15% among 340,000; in the data active means activity change below about -80%; inconclusive means between about -30% and that limit;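 further: parasites exposed to compound for two days anaerobically before the ATP read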
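Media and compound were dispensed first, then trophozoites at 100 cells/well; plates sat 48 hrs at 37 deg C without oxygen before ATP luminescence reagent was added and read after 15-30 min at room temperature.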
SW480 rereplic: DNA re-replication induction in SW480 cells. SW480 DNA re-replication, Hoechst DNA content imaging, 48 h. hit rate 1.8% among 340,000. Potency, µM (series often up to 46.1 µM), actives largely listed as activators; further: nearly all actives have a fitted effect of over 55% in size
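Image-based read-out: total Hoechst fluorescence of nuclei (405 nm excitation, 500-530 nm emission), with hits raising the fraction of high-intensity nuclei. SW480 colon cells incubated 48 hr with compounds at 37 C.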
RORg inh: ROR gamma (mouse) transcription inhibition; Drosophila S2 Gal4-RORgamma UAS-luciferase reporter, 20 h; Potency, µM (highest dose often 53.6 µM), actives largely listed as inhibitors; hit rate 5.4% among 310,000; AID 2551; further: nearly all actives have a fitted effect of over 60% in size
Target sequence (P51450 whole entry, looked up, the tested form may be a part): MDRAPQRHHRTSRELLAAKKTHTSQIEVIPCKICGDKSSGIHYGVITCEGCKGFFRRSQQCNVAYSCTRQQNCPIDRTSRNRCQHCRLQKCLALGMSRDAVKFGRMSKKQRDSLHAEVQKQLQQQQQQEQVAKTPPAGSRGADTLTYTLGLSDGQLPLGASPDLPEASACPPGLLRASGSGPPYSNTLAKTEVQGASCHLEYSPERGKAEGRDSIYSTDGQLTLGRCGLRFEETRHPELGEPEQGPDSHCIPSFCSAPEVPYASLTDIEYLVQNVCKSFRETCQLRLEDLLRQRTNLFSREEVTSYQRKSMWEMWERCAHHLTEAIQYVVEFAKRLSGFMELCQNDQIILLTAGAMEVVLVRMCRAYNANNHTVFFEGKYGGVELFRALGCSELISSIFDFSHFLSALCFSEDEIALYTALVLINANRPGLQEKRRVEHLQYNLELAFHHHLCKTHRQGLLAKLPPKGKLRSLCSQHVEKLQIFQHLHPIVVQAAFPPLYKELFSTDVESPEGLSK
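Read-out: Photinus luciferase luminescence; inhibitors lower reporter signal. Insect Schneider cells with Gal4-ROR gamma fusion under metallothionein promoter, UAS reporter; 700 uM final copper sulfate induction, 20 hr, ambient temperature.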
Each line names hits and unclear results; the compound was inactive in the other large screens. Hits are enriched below; roughly 8.3% of the tested compounds scored in any of these assays. Unless noted, the call rests on the fitted dose curve; in most records, active means well fitted curve in the direction sought with a large enough effect; inconclusive means small, poorly fitted or top-dose-only effect, or another doubt; inactive means no such curve, though single readings can be large; an effect the other way counts as inactive or inconclusive.

Cc1cccc(NC2=C/C(=N/S(=O)(=O)c3cccs3)c3ccccc3C2=O)c1	MCF10A rerep 2.91µM, SW480 rereplic inconclusive
O=C(NC(c1ccc(Cl)cc1)c1cc(Cl)c2cccnc2c1O)c1cccnc1 (centres undefined)	Gal4-VP16 FLuc 0.71µM, MCF10A rerep 15µM, SW480 rereplic 2.6µM, RORg inh 0.71µM
COCCNC(=S)Nc1ccccc1Cc1ccccc1	Gal4-VP16 FLuc 10µM, RORg inh 3.55µM
CCCN1CCC(=NNc2ccc(S(=O)(=O)N3CCOCC3)cc2[N+](=O)[O-])CC1	Chronic BCR inh inconclusive, MCF10A rerep 7.3µM, SW480 rereplic 7.3µM
Cc1c(C(=O)NCc2ccccn2)sc2nc(-c3ccc(F)cc3)cn12	Chronic BCR inh inconclusive, MCF10A rerep inconclusive
COc1cc2c(cc1OC)OC(C)(C)C=C2	none (no result: Chronic BCR inh, MCF10A rerep, Giardia kill, SW480 rereplic)
C=CCNC(=O)/C(C#N)=C/c1ccc(OS(=O)(=O)c2ccc(C)cc2)c(OC)c1	Gal4-VP16 FLuc inconclusive, Chronic BCR inh inconclusive, MCF10A rerep inconclusive, SW480 rereplic inconclusive, RORg inh 11.2µM
CCCCCCCCCCCCCCCC[n+]1ccc(C(N)=O)cc1	MCF10A rerep inconclusive, SW480 rereplic inconclusive, RORg inh inconclusive
Cc1nc2ccc(Cl)cc2nc(C)/c1=N\O	Chronic BCR inh inconclusive, RORg inh inconclusive
Cc1cccc(NCc2nc3ccccc3n2Cc2ccccc2)c1	Gal4-VP16 FLuc inconclusive, RORg inh 1µM
CCCn1c(=N)c(S(=O)(=O)c2ccc(F)cc2)cc2c(=O)n3ccccc3nc21	MCF10A rerep inconclusive, SW480 rereplic inconclusive
Cc1cc(C(=O)NCCCN2CCN(c3cc(Cl)ccc3C)CC2)n(-c2ccccc2)n1	MCF10A rerep inconclusive, SW480 rereplic inconclusive
Nc1ccc(C(=O)N/N=C2\CCCc3c2[nH]c2ccccc32)cc1	Gal4-VP16 FLuc inconclusive, Chronic BCR inh inconclusive, RORg inh inconclusive
CCn1c(SCC(=O)Nc2ccc(Cl)cc2)nc2nc3c(cc2c1=O)CCCC3	Gal4-VP16 FLuc 13µM, SW480 rereplic inconclusive, RORg inh 14µM
Cn1nc(-c2ccccc2)c(CSc2ccccc2)c1Cl	Chronic BCR inh inconclusive, MCF10A rerep 13µM, SW480 rereplic inconclusive
O=C(/C=C/c1ccccc1Cl)c1ccc[nH]1	Chronic BCR inh inconclusive, MCF10A rerep inconclusive, SW480 rereplic 4.6µM
COc1ccc(OCc2cc(C(=O)NCCc3ccccc3)no2)c(Cl)c1	MCF10A rerep 18µM, SW480 rereplic 21µM
Cn1c(CSCc2ccc(Cl)cc2)n[nH]c1=S	Gal4-VP16 FLuc 13µM, RORg inh 2.8µM
O=C(Nc1ccc(F)c(Cl)c1)c1cc(S(=O)(=O)NCc2ccc3c(c2)OCO3)ccc1F	none (no result: Gal4-VP16 FLuc, MCF10A rerep, Giardia kill, SW480 rereplic, RORg inh)
Cc1nc2ccccn2c1-c1csc(Nc2ccc(C(=O)O)cc2)n1	Chronic BCR inh inconclusive, MCF10A rerep 11.6µM, SW480 rereplic 11.6µM
CCn1c(=N)n(CC(=O)c2ccc(Cl)c(Cl)c2)c2ccccc21	MCF10A rerep 25.9µM, SW480 rereplic inconclusive
COc1ccc2c(C)nc(Nc3nc(C)cc(C)n3)nc2c1	Gal4-VP16 FLuc 1.3µM, Chronic BCR inh inconclusive, SW480 rereplic 5.2µM, RORg inh 0.25µM
CCN1C(=O)[C@H]2[C@H]3[C@H](O)[C@H](O)C/C(=N/OCC(C)C)[C@H]3CC[C@@H]2C1=O	none (no result: Chronic BCR inh, MCF10A rerep, Giardia kill, SW480 rereplic)
Cc1cc(C)c2c(c1)CC(C)(C)CC2=O	none (no result: Gal4-VP16 FLuc, Chronic BCR inh, RORg inh)
C=CC(C)(C)c1c(O)c(CC=C(C)C)c(O)c2c(=O)c3ccc(O)c(O)c3oc12	MCF10A rerep 23.1µM, SW480 rereplic inconclusive (no result: Gal4-VP16 FLuc, Chronic BCR inh, RORg inh)
O=c1[nH]c(C2CCN(S(=O)(=O)c3ccc4c(c3)OCCO4)CC2)nc2c1nnn2Cc1ccc(F)cc1	Chronic BCR inh inconclusive
CN(C)c1cccc(C(=O)OCC(=O)Nc2ccccc2Cl)c1	Chronic BCR inh inconclusive
CCc1nc(SCC(=O)N2CCN(c3ccccc3)CC2)c2oc3ccccc3c2n1	MCF10A rerep 9.2µM, RORg inh inconclusive
CCc1ccc(-c2cc(C(F)(F)F)n3nc(C(=O)Nc4cnn(Cc5ccccc5C)c4)cc3n2)s1	MCF10A rerep inconclusive
O=c1[nH]c2ccccc2nc1/C=C/c1ccccc1	Chronic BCR inh inconclusive, MCF10A rerep 3.7µM, Giardia kill inconclusive, SW480 rereplic inconclusive
COc1ccc(NC(=O)N2CCC3(CC2)CCN(C(=O)c2csnn2)CC3)cc1	none (no result: Chronic BCR inh, MCF10A rerep, Giardia kill, SW480 rereplic)
COc1ccc(S(=O)(=O)NN(C)c2ncc(C(F)(F)F)cc2Cl)cc1	Gal4-VP16 FLuc inconclusive, RORg inh 4µM
O=C(COC(=O)C1CC2CCCC(C1)C2=O)NNC(=O)c1ccccc1Br (centres undefined)	none (no result: Gal4-VP16 FLuc, RORg inh)
CO/N=C/C(=N\Nc1ccc(C)cc1)C(=O)c1ccc(OC)cc1	MCF10A rerep 2.6µM, SW480 rereplic inconclusive
Oc1ccc2ccccc2c1N=Nc1ccccc1F	Giardia kill inconclusive, SW480 rereplic inconclusive
COc1ccc(C(=O)NC23CC4CC(CC(C4)C2)C3)cc1	none
CC(SCC(=O)O)c1nc2ccccc2[nH]1 (centres undefined)	none
CSCC[C@H](NC(=O)c1ccc(NC[C@@H](N)CS)cc1-c1ccccc1)C(=O)O	none (no result: Chronic BCR inh, MCF10A rerep, Giardia kill, SW480 rereplic)
O=C(Nc1ccc2nc(-c3ccco3)c(-c3ccco3)nc2c1)NC1CC1	Chronic BCR inh inconclusive, SW480 rereplic inconclusive
Cc1onc(-c2ccccc2)c1NC(=O)Nc1c(-c2ccccc2)noc1C	none
COC(=O)c1cc(OC)c(OC)cc1NC(=S)NC(=O)c1ccco1	RORg inh 8.9µM
CCN(c1cccc(C)c1)S(=O)(=O)c1cnc[nH]1	MCF10A rerep 21µM
C#CCn1c(=NC(=O)c2ccc(Cl)s2)sc2cccc(OC)c21	Chronic BCR inh inconclusive, MCF10A rerep 18.4µM, RORg inh 2.24µM
CC(C)(C)OC(=O)N1CCCC(C(=O)Nc2ccc(C(=O)N3CCCC3)cc2)C1 (centres undefined)	Chronic BCR inh inconclusive (no result: Gal4-VP16 FLuc, RORg inh)
N/C(=N\OC(=O)c1ccccc1Br)c1ccc([N+](=O)[O-])cc1	Gal4-VP16 FLuc inconclusive, Chronic BCR inh inconclusive, RORg inh inconclusive
CNC(=S)N1CCN(c2ccc(Cl)c(Cl)c2)CC1	none
CC(=O)c1c(COC(=O)c2ccncc2)nc2ccccc2[n+]1[O-]	Gal4-VP16 FLuc inconclusive, RORg inh 11µM
